Records with an inconclusive call do not appear. Active and inactive are the calls of the source. Unless noted, calls follow the shape of the dose curve; as a rule, active = well fitted curve in the direction sought with a large enough effect in the repeat runs; inconclusive = weak or mixed curves; inactive = no such curve, though single readings can be large; an effect the other way counts as inactive or inconclusive. Where a SMILES comes first, the peptide text is derived from it. [ ]: non-standard residue; d: D form. pGlu = O=C1CC[C@@H](C(=O)O)N1
What was measured:
[1] = A CellTox Green Cytotoxicity Assay to monitor cytotoxicity in HEK293 cells - 32 hour (AID 1224881); also: nearly all actives have a fitted effect of over 40% in size
Method in brief: (§1)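 Cytotoxicity was tracked continuously in HEK293 cells by a DNA-binding dye excluded from viable cells. Compounds were transferred in DMSO 5 h after seeding; fluorescence was recorded at intervals up to 40 h.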

[2] = A CellTox Green Cytotoxicity Assay to monitor cytotoxicity in HepG2 cells - 32 hour (AID 1224883); also: nearly all actives have a fitted effect of over 50% in size
Method in brief: (§2)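 Real-time, homogeneous cytotoxicity readout: dead-cell DNA staining by CellTox Green in HepG2 monolayers, fluorescence measured at timed intervals up to 40 h of continuous compound exposure.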

[3] = A CellTox Green Cytotoxicity Assay to monitor cytotoxicity in HEK293 cells - 8 hour (AID 1224884); also: nearly all actives have a fitted effect of over 35% in size
Method in brief: as §1

[4] = qHTS RealTime-Glo MT Cell Viability Assay in HepG2 cells - 16 hour (AID 1224885); also: nearly all actives have a fitted effect of over 50% in size
Method in brief: (§3)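 Cells + NanoLuc/prosubstrate dispensed (600 cells/well) → 5 h at 37 C/5% CO2 → compounds in DMSO transferred → 40 h incubation at 37 C, luminescence read at 0, 8, 16, 24, 32, 40 h.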

[5] = qHTS RealTime-Glo MT Cell Viability Assay in HEK293 cells - 24 hour (AID 1224886); also: nearly all actives have a fitted effect of over 50% in size; also: potency is read from the fitted curve at half-maximal effect
Method in brief: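 Tox21 10K qHTS, HEK293, 600 cells/well, RealTime-Glo reagent co-dispensed with cells; 5 h preincubation, compound by pintool, 37 C, luminescence at 0–40 h.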

[6] = qHTS RealTime-Glo MT Cell Viability Assay in HEK293 cells - 8 hour (AID 1224887); also: top concentration of the series differs between compounds; nearly all actives have a fitted effect of over 50% in size
Method in brief: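 Nonlytic bioluminescent viability monitoring. HEK293 at 600 cells/well with reagent; 5 h settle; compound transfer by pintool; plates held at 37 C and read at set time points.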

[7] = A CellTox Green Cytotoxicity Assay to monitor cytotoxicity in HEK293 cells - 16 hour (AID 1224888); also: nearly all actives have a fitted effect of over 35% in size
Method in brief: as §1

[8] = qHTS RealTime-Glo MT Cell Viability Assay in HepG2 cells - 0 hour (AID 1224889); also: nearly all actives have a fitted effect of over 50% in size; also: potency is read from the fitted curve at half-maximal effect
Method in brief: as §3

[9] = qHTS assay to identify small molecule antagonists of the estrogen receptor alpha (ER-alpha) signaling pathway using the BG1 cell line in the presence of 0.1 nM 17-beta-estradiol - cell viability counter screen (AID 1259241); also: nearly all actives have a fitted effect of over 40% in size
Method in brief: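 Live-cell protease activity (CellTiter-Fluor fluorescence, 30 min) was read in the same wells after VM7Luc4E2 cells had been exposed to compounds with 0.1 nM 17beta-estradiol for 22 hr at 37C.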

[10] = qHTS assay to identify small molecule antagonists of the androgen receptor (AR) signaling pathway using the MDA cell line in the presence of 0.5 nM R1881 - cell viability counter screen (AID 1259242); also: nearly all actives have a fitted effect of over 45% in size
Method in brief: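 Cytotoxicity toward MDA-kb2 cells is measured by CellTiter-Fluor live-cell protease fluorescence after 16 hr compound exposure at 37C in the presence of 0.5 nM R1881 stimulator.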

[11] = biological target: Estrogen receptor (Homo sapiens) (UniProt P03372); experiment: qHTS assay to identify small molecule antagonists of the estrogen receptor alpha (ER-alpha) signaling pathway using the BG1 cell line in the presence of 0.1 nM 17-beta-estradiol (AID 1259244); also: nearly all actives have a fitted effect of over 50% in size
Sequence of Estrogen receptor (Homo sapiens) (P03372 whole entry, looked up): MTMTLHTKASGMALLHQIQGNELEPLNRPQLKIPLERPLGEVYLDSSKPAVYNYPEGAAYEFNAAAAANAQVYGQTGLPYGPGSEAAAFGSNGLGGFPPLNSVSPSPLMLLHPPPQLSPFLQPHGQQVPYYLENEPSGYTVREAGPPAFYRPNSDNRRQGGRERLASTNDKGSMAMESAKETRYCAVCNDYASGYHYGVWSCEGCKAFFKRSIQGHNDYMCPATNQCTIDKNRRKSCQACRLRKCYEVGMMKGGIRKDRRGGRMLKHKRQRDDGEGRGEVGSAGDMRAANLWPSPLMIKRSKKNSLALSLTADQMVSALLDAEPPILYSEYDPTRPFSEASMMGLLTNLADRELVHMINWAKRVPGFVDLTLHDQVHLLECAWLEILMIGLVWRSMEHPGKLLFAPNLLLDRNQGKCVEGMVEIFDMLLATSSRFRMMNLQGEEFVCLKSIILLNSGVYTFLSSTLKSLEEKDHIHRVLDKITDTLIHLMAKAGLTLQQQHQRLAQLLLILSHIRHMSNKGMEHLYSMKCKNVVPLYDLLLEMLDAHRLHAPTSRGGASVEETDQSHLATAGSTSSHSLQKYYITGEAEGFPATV
Method in brief: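 After 5 days in hormone-depleted medium (charcoal-stripped serum, no phenol red), VM7Luc4E2 cells were seeded, incubated 24 h, then co-treated with compound and 0.1 nM (final) estradiol for 22 h before luminescence detection.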

[12] = qHTS assay to identify small molecule HDAC inhibitors (AID 1259364); also: top concentration of the series differs between compounds; nearly all actives have a fitted effect of over 45% in size
Method in brief: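 Homogeneous cell-based luminescent assay of endogenous class I/II HDAC activity; HCT-116 cells, 2 h compound exposure, 30 min HDAC-Glo development at RT.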

[13] = qHTS assay to identify small molecule HDAC inhibitors - cell viability counter screen (AID 1259365)
Method in brief: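 HCT-116 (wild type), 1,500 cells/well, overnight 37C/5% CO2; compound in DMSO 2hr; CellTiter-Glo 30min RT; luminescence read.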

[14] = qHTS assay to identify small molecule antagonists of the sonic hedgehog signaling (Shh) pathway - cell viability counter screen (AID 1259367); also: nearly all actives have a fitted effect of over 55% in size
Method in brief: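 Cells: 3T3 Gli1-Luc, 2,000/well, 4 hr pre-incubation. Compounds in DMSO, then conditioned medium. Incubation 24 hr, 37C, 5% CO2. CellTiter-Fluor at 23 hr, 1 hr, fluorescence.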

[15] = qHTS assay to identify small molecule agonists of the sonic hedgehog signaling (Shh) pathway (AID 1259368; calls by dose curve;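 also: NIH/3T3-derived 3T3Gli1-Luc cells carrying a stable Gli1-driven firefly luciferase reporter; series mostly up to about 92 µM; nearly all actives have a fitted effect of over 15% in size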)
Method in brief: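 Steps: seed 3T3 Gli1-Luc cells, incubate 4 hr at 37 C, pin-transfer compounds in DMSO alongside a positive control, incubate 24 hr, add luciferase detection reagent, wait 30 min at room temperature, read luminescence.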

[16] = A CellTox Green Cytotoxicity Assay to monitor cytotoxicity in HepG2 cells - 8 hour (AID 1224890); also: nearly all actives have a fitted effect of over 45% in size
Method in brief: as §2

[17] = qHTS assay to identify small molecule phospholipidosis (PLD) inducers (AID 1259344; active = well fitted curve in the direction sought with a large enough effect; an effect the other way counts as inactive or inconclusive)
Method in brief: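 Phospholipidosis is scored by imaging LipidTOX-stained pits in HepG2 cells exposed to compound for 24 h at 37 C; pit counts and integrated intensities per well and per cell serve as outputs.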

[18] = qHTS assay to identify small molecule agonists of the sonic hedgehog signaling (Shh) pathway - cell viability counter screen (AID 1259366); also: nearly all actives have a fitted effect of over 50% in size
Method in brief: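 CellTiter-Fluor fluorescence read-out, 1 hr at 37C, added after 23hr compound exposure. Cells: 3T3 Gli1-Luc, an NIH/3T3 clone with stably integrated Gli1-Luc reporter, plated 4hr before compound.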

[19] = A CellTox Green Cytotoxicity Assay to monitor cytotoxicity in HepG2 cells - 0 hour (AID 1224882); also: nearly all actives have a fitted effect of over 35% in size
Method in brief: as §2

[20] = biological target: Androgen receptor (Homo sapiens) (UniProt P10275); experiment: qHTS assay to identify small molecule antagonists of the androgen receptor (AR) signaling pathway using the MDA cell line in the presence of 0.5 nM R1881 (AID 1259243); also: nearly all actives have a fitted effect of over 50% in size; also: potency is read from the fitted curve at half-maximal effect
Sequence of Androgen receptor (Homo sapiens) (P10275 whole entry, looked up): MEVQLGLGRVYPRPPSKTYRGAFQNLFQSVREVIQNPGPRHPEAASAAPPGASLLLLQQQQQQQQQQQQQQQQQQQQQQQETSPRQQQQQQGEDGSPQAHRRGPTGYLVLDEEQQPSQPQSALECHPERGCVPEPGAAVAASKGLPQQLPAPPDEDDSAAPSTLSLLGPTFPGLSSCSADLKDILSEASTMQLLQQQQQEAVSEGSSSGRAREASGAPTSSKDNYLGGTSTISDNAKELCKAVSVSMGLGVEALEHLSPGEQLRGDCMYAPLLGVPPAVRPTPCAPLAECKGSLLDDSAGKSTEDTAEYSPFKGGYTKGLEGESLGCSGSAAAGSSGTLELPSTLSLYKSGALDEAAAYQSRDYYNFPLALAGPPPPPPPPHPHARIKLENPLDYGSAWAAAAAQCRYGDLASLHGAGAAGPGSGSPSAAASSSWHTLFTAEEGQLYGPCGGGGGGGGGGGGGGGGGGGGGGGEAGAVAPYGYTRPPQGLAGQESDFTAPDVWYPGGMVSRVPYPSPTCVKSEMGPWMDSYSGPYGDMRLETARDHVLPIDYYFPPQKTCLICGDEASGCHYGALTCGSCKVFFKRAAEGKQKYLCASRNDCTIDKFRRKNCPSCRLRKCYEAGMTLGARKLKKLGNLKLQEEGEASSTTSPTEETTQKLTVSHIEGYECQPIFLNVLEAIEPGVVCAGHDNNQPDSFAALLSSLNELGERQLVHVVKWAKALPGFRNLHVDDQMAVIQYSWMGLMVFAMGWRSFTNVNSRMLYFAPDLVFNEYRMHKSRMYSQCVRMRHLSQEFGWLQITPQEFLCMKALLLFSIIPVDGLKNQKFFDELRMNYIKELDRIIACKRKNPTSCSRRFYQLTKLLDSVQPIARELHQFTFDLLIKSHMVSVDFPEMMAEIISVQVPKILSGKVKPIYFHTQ
Method in brief: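 Steps: seed MDA-kb2 cells, incubate 5 hr at 37C; pin-transfer compounds in DMSO; add R1881 to 0.5 nM final; incubate 16 hr; add ONE-Glo, wait 30 min at room temperature; read luminescence.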

Measured: Potency

CCNC(=O)[C@@H]1CCCN1C(=O)[C@H](CCCN=C(N)N)NC(=O)[C@H](CC(C)C)NC(=O)CNC(=O)[C@H](Cc1ccc(O)cc1)NC(=O)[C@H](CO)NC(=O)[C@H](Cc1c[nH]c2ccccc12)NC(=O)[C@H](Cc1cnc[nH]1)NC(=O)[C@@H]1CCC(=O)N1 ([pGlu]HWSYGLRP-NHEt)
not listed: [16] | [17] | [18] | [19] | [20]
inactive: all other assays above

CN1CCC(=C2c3ccccc3CCc3cccnc32)CC1
not listed: [2] | [6] | [14] | [17] | [18] | [19] | [20]
inactive: all other assays above

CC1=C(C/C=C(\C)CCC[C@H](C)CCC[C@H](C)CCCC(C)C)C(=O)c2ccccc2C1=O
not listed: [2] | [5] | [9] | [11] | [19] | [20]
inactive: all other assays above

Cc1ccc(C(=O)c2ccccc2)cc1
not listed: [1] | [12] | [17] | [20]
inactive: all other assays above

CNCCO
not listed: [2] | [6] | [11] | [17] | [19] | [20]
inactive: all other assays above

CCCCOC(=O)CCC(C)=O
not listed: [6] | [17] | [19] | [20]
inactive: all other assays above

CCN(Cc1ccccc1)c1ccccc1
active: [5] 21.6 µM | [20] 53.8 µM
not listed: [1] | [11] | [17] | [18]
inactive: all other assays above

C1CCC2(CCCCO2)OC1
not listed: [6] | [17] | [19] | [20]
inactive: all other assays above

C[N+](C)(CCOc1ccccc1)Cc1cccs1
not listed: [2] | [11] | [19]
inactive: all other assays above

COc1c(N2CCNC(C)C2)c(F)cc2c(=O)c(C(=O)O)cn(C3CC3)c12 (configuration not stated)
not listed: [9] | [11] | [19] | [20]
inactive: all other assays above

OCCc1ccccn1
not listed: [9] | [11] | [16] | [17] | [19] | [20]
inactive: all other assays above

CC(=O)OCC(=O)[C@@]1(O)[C@H](C)C[C@H]2[C@@H]3CCC4=CC(=O)C=C[C@]4(C)[C@@]3(F)[C@@H](O)C[C@@]21C
active: [8] 9.52 µM
not listed: [9] | [11] | [16] | [19] | [20]
inactive: all other assays above

O=Cc1cccc(Br)c1
not listed: [2] | [11] | [17] | [19] | [20]
inactive: all other assays above

CO[C@@]1(NC(=O)C(C(=O)O)c2ccc(O)cc2)C(=O)N2C(C(=O)O)=C(CSc3nnnn3C)CO[C@@H]21 (some centres not stated)
not listed: [2] | [5] | [19] | [20]
inactive: all other assays above

NC(CCC(=O)O)C(=O)O (configuration not stated)
not listed: [6] | [9] | [17] | [18] | [19] | [20]
inactive: all other assays above

— PubChem BioAssay (Tox21)
